Experimental data published in the OligoGym collection.

These sequences were tested against ENTHD1 (assay: pooled miR-30 sensor sort-seq; sequence = guide strand). Settings: shRNA.
Also: reference of the scale not given here.

**Q.** TTACAATCTCCTTCACTCGGTC was tested. Which sensor-assay potency score (higher = more potent) did it give?
**A.** 0.0777

**Q.** For TTAAGTTCTTGGATCACTGTGC, which sensor-assay potency score (higher = more potent) is on record?
**A.** 0.62

**Q.** With TTGTGAACTATTCAGACTCATG as the sequence, how does the sensor-assay potency score (higher = more potent) read?
**A.** -1.36

**Q.** For TATACTTCTTCTCTGAAGCAGA, which sensor-assay potency score (higher = more potent) is on record?
**A.** -0.435

**Q.** With TAGAAAACAATATAGAGTGGGA as the sequence, how does the sensor-assay potency score (higher = more potent) read?
**A.** 0.012

**Q.** Which sensor-assay potency score (higher = more potent) does the source give for TTATCATCCATCTGAATGCTGG here?
**A.** -0.718

**Q.** For TTTTATTATGTAACCTTCCAAA, which sensor-assay potency score (higher = more potent) is on record?
**A.** -1.23

**Q.** How did the sensor-assay potency score (higher = more potent) turn out when TATTTGTAAAGATACCATCTGA was run?
**A.** -0.616

**Q.** TAGTTTGAAAGATACTTGCTAA was tested. Which sensor-assay potency score (higher = more potent) did it give?
**A.** -0.328

These sequences were tested against ENTPD8 in the same assay as above. Settings: shRNA.

**Q.** For TAGCTGTGAGTGTAGACGCTGT, which sensor-assay potency score (higher = more potent) is on record?
**A.** 0.245

**Q.** Which sensor-assay potency score (higher = more potent) does the source give for TAGTCGGAGCCGTAGAGGCGAA here?
**A.** -1.54

**Q.** TCAAACACGATCCCAAACTTGA was tested. Which sensor-assay potency score (higher = more potent) did it give?
**A.** -0.982

**Q.** Which sensor-assay potency score (higher = more potent) does the source give for TAGTTGACAGTGATCCAACCAA here?
**A.** 0.0426

**Q.** With TAGACGCTGTAGTCGGAGCCGT as the sequence, how does the sensor-assay potency score (higher = more potent) read?
**A.** -0.675

**Q.** For TTGACCAGCGTCCCCAAGCCGT, which sensor-assay potency score (higher = more potent) is on record?
**A.** -1.42

**Q.** With TCAACTGTGAGGTTCTGGGGGA as the sequence, how does the sensor-assay potency score (higher = more potent) read?
**A.** 0.228

**Q.** With TCAGCATCTGGTCCCGTCCAAA as the sequence, how does the sensor-assay potency score (higher = more potent) read?
**A.** -1.74

**Q.** For TTCAACTGTGAGGTTCTGGGGG, which sensor-assay potency score (higher = more potent) is on record?
**A.** 0.121

**Q.** For TTGCCTGTCCCTTCAACTGTGA, which sensor-assay potency score (higher = more potent) is on record?
**A.** -0.84

**Q.** For TAGCCGCTGAGGTAGCACGGGT, which sensor-assay potency score (higher = more potent) is on record?
**A.** -0.869

These sequences were tested against EPAS1 in the same assay as above. Settings: shRNA.

**Q.** Which sensor-assay potency score (higher = more potent) does the source give for TAGTATGGACAGTTGTGTGTGA here?
**A.** -0.0372

**Q.** How did the sensor-assay potency score (higher = more potent) turn out when TTAGCTGGAAGTCTTCCCCGTC was run?
**A.** -0.236

**Q.** With TTTGGCAACAACAATAACGAGG as the sequence, how does the sensor-assay potency score (higher = more potent) read?
**A.** -0.434

**Q.** How did the sensor-assay potency score (higher = more potent) turn out when TTCACCTCACAGTCATATCTGG was run?
**A.** -0.278

**Q.** Which sensor-assay potency score (higher = more potent) does the source give for TACAAGTTGTCCATCTGCTGGT here?
**A.** 0.354

**Q.** For TTGGGTGAACTTATCATTGGGT, which sensor-assay potency score (higher = more potent) is on record?
**A.** 0.697

**Q.** Which sensor-assay potency score (higher = more potent) does the source give for TTTAAGAACATTTCAGAACAGG here?
**A.** -0.533

**Q.** Which sensor-assay potency score (higher = more potent) does the source give for TAGTTGACACACATGATGCACT here?
**A.** -0.913

**Q.** Which sensor-assay potency score (higher = more potent) does the source give for TCTGTGGACATGTCTTTGCTTT here?
**A.** -0.503

**Q.** For TTTTCTGACAGAAAGATCATGT, which sensor-assay potency score (higher = more potent) is on record?
**A.** 0.329

**Q.** For TTTCAGGTACAAGTTGTCCATC, which sensor-assay potency score (higher = more potent) is on record?
**A.** -1.4

**Q.** TTCAGCTTCAGCTTGTTGGAGA was tested. Which sensor-assay potency score (higher = more potent) did it give?
**A.** -0.377

**Q.** How did the sensor-assay potency score (higher = more potent) turn out when TTGAACAGGGATTCAGTCTGGT was run?
**A.** 0.262

**Q.** How did the sensor-assay potency score (higher = more potent) turn out when TTGAGGTTGACAGTACGGCCTC was run?
**A.** -0.329

**Q.** For TTCATGTCCATGCTGTGGCGGC, which sensor-assay potency score (higher = more potent) is on record?
**A.** -0.685

**Q.** For TTAGAAGTCATTGAAGGTGGGG, which sensor-assay potency score (higher = more potent) is on record?
**A.** 0.712

**Q.** TCACACATGATGATGAGGCAGG was tested. Which sensor-assay potency score (higher = more potent) did it give?
**A.** -0.0655

**Q.** TTTGTCATGGCACTGAAGCAGT was tested. Which sensor-assay potency score (higher = more potent) did it give?
**A.** -0.635

**Q.** For TTGTTGTAGACTTTCACCTGGC, which sensor-assay potency score (higher = more potent) is on record?
**A.** 0.403

**Q.** For TAGAAGTCATTGAAGGTGGGGA, which sensor-assay potency score (higher = more potent) is on record?
**A.** 0.421
